Rows were chosen to be rich in hits. Some 2.2% of all compounds tested hit in one or more screens of this group.
Abeta yeast res: compounds reversing amyloid beta toxicity in yeast. AID 1347071. 410,000 compounds, 0.063% hits. yeast expressing A-beta42, growth rescue, OD600, 48 h; response scale: 0% DMSO, 100% iron-clioquinol control. Potency, µM (titrated, usually from 46.1 µM), actives largely listed as activators; note: nearly all actives have a fitted effect of over 55% in size
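Yeast A-beta toxicity model in growth medium with pinned compounds, 48 h at 30 C; growth read as absorbance at 600 nm. Normalized to FeCl3/clioquinol equimolar mix (positive) and DMSO (negative).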
aSyn rescue: inhibitors of alpha-synuclein toxicity in yeast | Potency, µM (highest dose often 46.1 µM), for the others: at the highest dose growth rescue (activation), hits mostly activators | Yeast expressing alpha-synuclein, growth rescue, BacTiter-Glo, 24 h | AID 652106 | 370,000 compounds, 0.14% hits; note: % of control where 0% means no effect; nearly all actives have a fitted effect of over 65% in size
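Rescue of yeast growth: cells expressing toxic alpha-synuclein, induced in galactose at OD600 0.02, incubated with compound 24 h at 30 C. ATP luminescence quantified growth; inhibitors of toxicity appear as activators.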
Mito fusion act: blocks mitochondrial division or promotes mitochondrial fusion | S. cerevisiae fusion-defective mutant growth rescue, CellTiterGlo 48 h | 320,000 compounds, 0.23% hits | Potency, µM (titrated, usually from 46.1 µM), for the others: top-dose growth rescue (activation), most hits filed as activators; note: % of control where 0% means no effect; nearly all actives have a fitted effect of over 45% in size
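Yeast fusion mutant, YPEG (non-fermentable carbon), compound, 48 h at 37C non-permissive; CellTiterGlo added, 10 min RT, luminescence read. Rescued growth = division inhibition.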
TDP-43 yeast inh: inhibitors of TDP-43 toxicity in yeast; AID 652104; Potency, µM (titrated, usually from 46.1 µM), without a hit: at the highest dose growth rescue (activation), most hits filed as activators; TDP-43 expressing yeast growth rescue, BacTiter-Glo, 24 h; 410,000 compounds, 1.8% hits; note: % of control where 0% means no effect; nearly all actives have a fitted effect of over 50% in size
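Yeast expressing TDP-43 (pregrown in raffinose, seeded at OD600=0.02 in galactose medium) exposed to compounds 24 hr at 30 deg C. Growth read by BacTiter-Glo luminescence; rescue of toxicity appears as increased signal.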
FUS yeast rescue: suppressors of FUS proteinopathy in yeast | 390,000 compounds, 0.24% hits | S. cerevisiae FUS-expressing, growth rescue, OD600, 24 h | AID 1347120 | Potency, µM (top dose mostly 76.6 µM), actives largely listed as activators;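 note: plate controls were DMSO vehicle for no effect and reference control for full effect; nearly all actives have a fitted effect of over 55% in size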
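Absorbance at 600 nm, taken 24hr after compound addition, measured rescue of FUS-yeast growth at 30C. Induction used 2% galactose with seeding at OD 0.005. Controls: CP55940 from 92uM final, DMSO only.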
* marks the source's active call; other numbers are inactive results; i = inactive; ? = inconclusive; nt = not tested or not shown; ! = repeats disagree. Calls come from the whole dose curve; as a rule, active = well fitted curve in the direction sought with a large enough effect; inconclusive = small, poorly fitted or top-dose-only effect, or another doubt; inactive = no such curve, though single readings can be large; an effect the other way counts as inactive or inconclusive. Potency is the fitted concentration of half-maximal effect.

SMILES | Abeta yeast res | aSyn rescue | Mito fusion act | TDP-43 yeast inh | FUS yeast rescue
Cc1ccc(S(=O)(=O)Nc2ccc3ncccc3c2[N+](=O)[O-])cc1 | i | -33% | nt | 3.5µM* | nt
O=[N+]([O-])c1cccc(NP(=O)(Oc2ccccc2)Oc2ccccc2)c1 | i | ? | -9% | 22µM* | i
Cc1cccc(N2CCN(C(=O)CCNS(=O)(=O)c3ccc4c(c3)oc(=O)n4C)CC2)c1C | i | 1% | 20µM* | 11% | i
Nc1ccc(Br)cc1 | i | 0% | nt | -14% | i
COc1ccc(CC2NCC(O)C2OC(C)=O)cc1 (configuration not stated) | i | ? | nt | 13µM* | i
COc1ccccc1CN1CC(C(=O)NCCN(C)CCc2ccccc2)CCC1=O (configuration not stated) | i | 11% | -2% | -32% | i
Cc1c(C(c2ccc(Cl)cc2Cl)c2c(O)c3ccccc3oc2=O)c(=O)n(-c2ccccc2)n1C (configuration not stated) | i | 3% | 25% | 10µM* | i
CCC(=O)Nc1ccc(C(=O)OCc2ccccc2Cl)cc1 | i | -25% | 15% | ? | nt
COC(=O)C1=C(c2ccccc2OCc2ccccc2)C[C@@H]2CC[C@H]1N2C(=O)NCc1ccc([N+](=O)[O-])cc1 | i | 14% | ? | 23% | 28µM*
COC(=O)C1=C(c2ccc3ccccc3c2)C[C@@H]2CC[C@H]1N2C(=O)N1CCC(C)CC1 | i | -1% | 12% | 25µM* | i
Nc1ccc2cc(Br)ccc2c1 | i | 8% | -3% | 35µM* | i
Cc1ccc(/C=C2\C(=O)NC(=S)N(c3ccc(F)cc3)C2=O)o1 | i | 0% | -2% | 11µM* | i
CC(C(=O)O)c1ccc(-c2ccccc2)c(F)c1 (configuration not stated) | i | -12% | 2% | 16µM* | i
CCc1ccc(NC(=O)c2ccc(F)c(S(=O)(=O)N3CCC4(CC3)OCCO4)c2)cc1 | i | nt | nt | ? | i
NC(=O)CI | nt | 1% | -37% | nt | nt
Cc1ccc(Cn2nnnc2CN2CCC(n3nnc4cc(C)ccc43)CC2)cc1 | i | 2% | 14% | 20µM* | i
Cc1csc2nc(COC(=O)c3ccccc3NC(=O)c3ccc(F)cc3)cc(=O)n12 | i | nt | nt | ? | i
Cc1cccc(Cn2c(SCc3ccc(C(=O)NC4CCCCC4)cc3)nc3cccnc32)c1 | i | nt | nt | ? | i
C#CC1(O)C=CC2C3CCC4=CC(=O)CCC4C3CCC21CC (configuration not stated) | i | 16% | -48% | 14µM* | i
Cc1nc2cc([N+](=O)[O-])ccc2c(=O)n1-c1ccc(Br)cc1 | i | -1% | 0% | -1% | i
OC1CCC(Nc2ccn3nc(-c4cccc(OCc5ccccc5)c4)cc3n2)CC1 (configuration not stated) | i | -20% | nt | 35µM* | ?
CCCc1cc(N2CCN(c3ccc(OC)cc3)CC2)n2cnnc2n1 | i | nt | nt | ? | i
COC(=O)C1=C(c2ccccc2OCc2ccccc2)C[C@@H]2CC[C@H]1N2C(=O)NCc1ccc(OC)c(OC)c1 | i | -9% | 20% | 29% | ?
Cc1ccc(Cn2nnnc2CN2CCC(n3nnc4cc(C(F)(F)F)ccc43)CC2)cc1 | i | 14% | 11% | ? | i
COC(=O)C1=C(c2cccc(OCc3ccccc3)c2)C[C@@H]2CC[C@H]1N2C(=O)NCCOc1ccc(OC)cc1 | i | -7% | 18% | 25% | ?
SMILES | Abeta yeast res | aSyn rescue | Mito fusion act | TDP-43 yeast inh | FUS yeast rescue
O=c1[nH]/c(=C\c2ccc(N(CCCl)CCCl)cc2)c(=O)[nH]/c1=C\c1ccc(N(CCCl)CCCl)cc1 | nt | -1% | nt | nt | nt
C[C@]12CCC3C(CC[C@H]4C[C@@H](O)CC[C@]34C)[C@H]1CC[C@H]2O (some centres not stated) | i | -1% | nt | 20% | i
COc1ccc(Br)cc1C1SCC(=O)Nc2c1c(C)nn2-c1ccccc1C (configuration not stated) | i | nt | nt | 5% | i
COC(=O)C1=C(c2ccc(OC(F)(F)F)cc2)C[C@@H]2CC[C@H]1N2C(=O)NC1CCCCC1 | i | -10% | ? | 18µM* | i
COC(=O)C1=C(c2ccc(OC(F)(F)F)cc2)C[C@@H]2CC[C@H]1N2C(=O)NC1Cc2ccccc2C1 | i | 1% | ? | 35µM* | ?
COc1cc(C(=O)NCCSc2c(-c3ccccc3)[nH]c3ccccc23)cc(OC)c1OC | i | nt | nt | ? | ?
Cc1c(C(c2ccc(Br)cc2)c2c(O)c3ccccc3oc2=O)c(=O)n(-c2ccccc2)n1C (configuration not stated) | i | -4% | -31% | 14µM*! | ?
Cc1ccccc1CN1C(=O)C(C)N=C(c2ccccc2)c2ccccc21 (configuration not stated) | i | nt | nt | 14µM* | i
Cc1ccccc1-n1nc(C)c2c1NC(=O)CSC2c1ccccc1C(F)(F)F (configuration not stated) | i | nt | nt | 35µM* | i
O=C(O)C(F)(F)S(=O)(=O)O | i | 7% | 3.2µM* | 3% | i
Cc1cc(C(C#N)c2ccc(Cl)cc2)c(Cl)cc1NC(=O)c1cc(I)cc(I)c1O (configuration not stated) | i | -1% | -31% | -3% | i
S=C(S)N1CCCC1 | i | ? | -82% | 1% | i
COC(=O)C1=C(c2ccc(F)cc2OCc2ccccc2)C[C@@H]2CC[C@H]1N2C(=O)NCc1ccc(OC)cc1 | i | 7% | ? | ? | i
Cc1cccc(Cn2cc(C=O)c3ccccc32)c1 | i | 7% | 27% | 14µM* | i
Cc1nc2cc([N+](=O)[O-])ccc2c(=O)n1-c1ccccc1[N+](=O)[O-] | i | 12% | 3% | 16µM* | i
COC(=O)C1=C(c2ccc(OC(F)(F)F)cc2)C[C@@H]2CC[C@H]1N2C(=O)NCCNC(C)=O | i | -8% | -3% | 8% | i
COC(=O)C1=C(c2ccc(F)cc2OCc2ccccc2)C[C@@H]2CC[C@H]1N2C(=O)NCc1ccc(Br)cc1 | i | 12% | ? | 3.5µM* | ?
CCOC(=O)c1c(NC(NC(=O)CF)C(Cl)(Cl)Cl)sc2c1CCCC2 (configuration not stated) | i | 10% | 13% | 22µM* | i
CC(=O)NCC(N)C(=O)c1ccc(C)cc1 (configuration not stated) | nt | 1% | nt | nt | nt
C[C@H](N)Cc1cccc(C(F)(F)F)c1 | nt | -10% | -6% | nt | nt
CCOC(=O)[C@]12Cc3c(cc(OC)c(OC)c3OC)[C@H]1N(C)C(=O)c1cc(OC)ccc12 | i | 0% | nt | 18µM* | i
COc1ccccc1N1CCN(C(=O)c2cc3c(-c4ccccc4F)nn(C)c3s2)CC1 | i | nt | nt | 16µM* | 18µM*
